Assay results: PubChem BioAssay (EPA / NIEHS)
Calls of active or inactive are those of the source. Rule for the calls: active = hit-call score of the fitted dose curve at least 0.9, where 1 is the maximum; inactive = score below 0.9.

Assays:
[1] = ATG_E_Box_CIS: Attagene CIS-FACTORIAL HepG2 Assay for human Enhancer Box (E-box) (AID 2282936); conditions: HepG2 E-box cis-reporter transcription, actives raise or lower the signal
How it was run: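 Cells: HepG2 (human liver), transient MRTU transfection. Exposure 24 h. RNA → oligo(dT) RT → PCR → 6-FAM label → HpaI → CE. Activity fitted both directions relative to DMSO.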

[2] = ATG_EGR_CIS: Attagene CIS-FACTORIAL HepG2 Assay for human Early Growth Response 1 (EGR1) (AID 2282938); conditions: HepG2 Attagene CIS-FACTORIAL EGR reporter mRNA; actives raise or lower the signal
How it was run: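 Read-out: fluorescent reporter-mRNA fragments resolved by capillary electrophoresis after RT-PCR, 24 h post-dose in transiently transfected HepG2. Endogenous transcription-factor activity reported via cis-element-regulated reporter units; gain or loss fitted relative to DMSO.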

[3] = ATG_Ets_CIS: Attagene CIS-FACTORIAL HepG2 Assay for human Erythroblast Transformation Specific (ETS) (AID 2282941); conditions: HepG2 ETS cis-reporter transcription, actives raise or lower the signal
How it was run: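 Human HepG2 hepatoma cells were transiently transfected with promoter-driven reporter constructs and treated for 24 hours. Reporter transcripts were quantified by RT-PCR with fluorescent primer extension; bidirectional curve fitting used DMSO as reference.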

[4] = molecular target: Hepatocyte nuclear factor 3-beta (Homo sapiens) (UniProt Q9Y261); experiment: ATG_FoxA2_CIS: Attagene CIS-FACTORIAL HepG2 Assay for human Forkhead box A2 (FOXA2) (AID 2282942); conditions: HepG2 cis-reporter transcription factor activity, 24 h; actives raise or lower the signal
How it was run: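 Readout: fluorescent reporter transcripts resolved by capillary electrophoresis after RT-PCR. Transiently transfected HepG2, 24 h compound exposure, endogenous TF activity at cis promoter elements. Gain or loss of signal fitted relative to DMSO.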

[5] = ATG_FoxO_CIS: Attagene CIS-FACTORIAL HepG2 Assay for human Forkhead box O (FoxO) (AID 2282943); conditions: HepG2 Attagene cis-reporter, FoxO element, mRNA; actives raise or lower the signal
How it was run: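 Human hepatoma HepG2 cells carry transiently introduced reporter transcription units controlled by cis promoter elements. Chemical treatment lasted 24 h, and mRNA signal was compared with DMSO.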

[6] = ATG_GATA_CIS: Attagene CIS-FACTORIAL HepG2 Assay for human GATA Binding Protein (AID 2282944); conditions: HepG2 GATA cis-element reporter, Attagene multiplex mRNA; actives raise or lower the signal
How it was run: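 Read-out: fluorescent reporter mRNA fragments resolved by capillary electrophoresis after RT-PCR. Human liver HepG2 cells carried transiently transfected cis-regulated reporter constructs; chemicals incubated 24 h; gain or loss of signal fitted relative to DMSO.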

[7] = ATG_GLI_CIS: Attagene CIS-FACTORIAL HepG2 Assay for human Zinc Finger Protein GLI1 (AID 2282945); conditions: HepG2, Attagene cis-factorial reporter mRNA, GLI element; actives raise or lower the signal
How it was run: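 Bidirectional curve fits relative to DMSO, using reporter mRNA levels from RT-PCR plus capillary electrophoresis. Cells were HepG2 transiently carrying cis-regulated reporter constructs, harvested 24 h after dosing.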

[8] = molecular target: Bile acid receptor (Homo sapiens) (UniProt Q96RI1); experiment: ATG_IR1_CIS: Attagene CIS-FACTORIAL HepG2 Assay for human Nuclear Receptor Subfamily 1 Group H Member 4 (NR1H4), IR1 submotif (AID 2282946); conditions: IR1 reporter transcription, actives raise or lower the signal
How it was run: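 Cells (human HepG2) carry transiently transfected cis-promoter reporter transcription units. Compounds are incubated 24 h, total RNA is reverse-transcribed and amplified, and labelled fragments are resolved by capillary electrophoresis. Curves use DMSO as baseline.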

[9] = ATG_GRE_CIS: Attagene CIS-FACTORIAL HepG2 Assay for human Glucocorticoid Response Elements (GRE) (AID 2282947); conditions: HepG2 GRE cis-reporter, Attagene multiplex mRNA; actives raise or lower the signal
How it was run: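 Transient MRTU transfection of human HepG2 liver cells; cis-regulated reporters report endogenous factors. 24 h dosing → RNA isolation → RT-PCR → 6-FAM primer extension → HpaI cut → CE fragment analysis. Bidirectional fit, DMSO negative control.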

[10] = ATG_ISRE_CIS: Attagene CIS-FACTORIAL HepG2 Assay for human Interferon Regulatory Factor 1 (IRF1) binding to an Interferon-Stimulated Response Element (ISRE) (AID 2282948); conditions: HepG2 ISRE cis-reporter (Attagene), mRNA transcription readout; actives raise or lower the signal
How it was run: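 Cell-based cis-reporter assay; HepG2; 24 h exposure; reporter mRNA by RT-PCR plus capillary electrophoresis fluorescence; activity in either direction scored relative to DMSO.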

[11] = ATG_M_32_CIS: Attagene CIS-FACTORIAL HepG2 Assay for M32 Transcription Factor (Internal Marker) (AID 2282949); conditions: HepG2 Attagene cis-factorial M32 reporter, mRNA; actives raise or lower the signal;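 note: background control marker of the multiplexed CIS panel rather than a real target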
How it was run: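 Fluorescent capillary electrophoresis peaks of HpaI-digested, FAM-labelled RT-PCR reporter products give the signal. Source: transiently transfected human liver HepG2 cells, 24 h after chemical dosing; bidirectional fitting against DMSO.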

[12] = ATG_M_06_CIS: Attagene CIS-FACTORIAL HepG2 Assay for M06 Transcription Factor (Internal Marker) (AID 2282950); conditions: HepG2 Attagene CIS-FACTORIAL M06 internal marker reporter; actives raise or lower the signal
How it was run: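 Terse: HepG2, transient MRTU transfection (FuGene 6), 24 h dosing; total RNA, oligo(dT) RT, PCR, FAM label, HpaI cut, capillary electrophoresis; bidirectional fit vs DMSO baseline; background-control endpoint.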

[13] = molecular target: Hypoxia-inducible factor 1-alpha (Homo sapiens) (UniProt Q16665); experiment: ATG_HIF1a_CIS: Attagene CIS-FACTORIAL HepG2 Assay for human Hypoxia Inducible Factor 1 (HIF1A) (AID 2282951); conditions: HepG2 Attagene cis-factorial HIF1a reporter transcription; actives raise or lower the signal
How it was run: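 RT-PCR/capillary electrophoresis fluorescence readout of reporter transcripts from endogenous-TF-driven cis elements in transfected HepG2 cells, 24 h exposure; activity fitted in both directions against DMSO controls.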

[14] = molecular target: Hepatocyte nuclear factor 6 (Homo sapiens) (UniProt Q9UBC0); experiment: ATG_HNF6_CIS: Attagene CIS-FACTORIAL HepG2 Assay for human Hepatocyte Nuclear Factor 6 (HNF6) (AID 2282952); conditions: HepG2 Attagene cis-factorial HNF6 reporter transcription; actives raise or lower the signal
How it was run: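 Reporter mRNA induction or loss in HepG2 after 24 h exposure; transient cis-MRTU transfection; fragments quantified by capillary electrophoresis; bidirectional analysis, DMSO as negative control.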

[15] = molecular target: Heat shock factor protein 1 (Homo sapiens) (UniProt Q00613); experiment: ATG_HSE_CIS: Attagene CIS-FACTORIAL HepG2 Assay for human Heat Shock Transcription Factor 1 (HSE) (AID 2282953); conditions: HepG2 HSE cis-reporter, Attagene RNA transcription; actives raise or lower the signal
How it was run: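 Read-out: fluorescence of reporter-specific RT-PCR fragments separated by capillary electrophoresis. HepG2 carrying transfected cis-element reporter units; 24 h dosing; activity fitted in both directions relative to DMSO baseline.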

[16] = ATG_MRE_CIS: Attagene CIS-FACTORIAL HepG2 Assay for human Metal Responsive Element (MRE) (AID 2282954); conditions: HepG2 MRE cis-reporter transcription, Attagene multiplex; actives raise or lower the signal
How it was run: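 Transient MRTU transfection of HepG2 (FuGene 6); 24 h dosing; total RNA → oligo(dT) RT, PCR, 6-FAM primer extension, HpaI cut, CE. Bidirectional fit vs DMSO.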

[17] = ATG_PBREM_CIS: Attagene CIS-FACTORIAL HepG2 Assay for human Phenobarbital-responsive Enhancer Module (PBREM) (AID 2282955); conditions: HepG2 PBREM cis-reporter, Attagene multiplexed transcription; actives raise or lower the signal
How it was run: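 Reporter mRNA read by RT-PCR, 6-FAM primer extension, HpaI digestion and capillary electrophoresis. Transfected HepG2 cells, 24 h compound exposure. Gain or loss of signal fitted bidirectionally relative to DMSO baseline.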

[18] = ATG_M_19_CIS: Attagene CIS-FACTORIAL HepG2 Assay for M19 Transcription Factor (Internal Marker) (AID 2282939); conditions: HepG2 Attagene CIS-FACTORIAL M19 internal marker reporter; actives raise or lower the signal
How it was run: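 Readout: fluorescent reporter-transcript fragments by capillary electrophoresis after RT-PCR. Human HepG2 liver cells carried transfected MRTU constructs reporting endogenous transcription-factor activity; exposure 24 h. Gain or loss of signal fitted relative to DMSO.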

[19] = ATG_ERE_CIS: Attagene CIS-FACTORIAL HepG2 Assay for Estrogen Response Element (ERE) (AID 2282940); conditions: HepG2 ERE cis-reporter, Attagene RNA transcript; actives raise or lower the signal
How it was run: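 Readout: reporter mRNA induction by RT-PCR, FAM-labelled primer extension, HpaI digestion and capillary electrophoresis, 24 h after dosing transfected HepG2 cells. Endogenous transcription factors act on cis-element-regulated reporters. Gain or loss fitted against DMSO.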

[20] = ATG_M_61_CIS: Attagene CIS-FACTORIAL HepG2 Assay for M61 Transcription Factor (Internal Marker) (AID 2282937); conditions: HepG2 Attagene CIS-FACTORIAL M61 internal marker reporter; actives raise or lower the signal
How it was run: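 Readout: fluorescent reporter mRNA fragments resolved by capillary electrophoresis after RT-PCR. Transiently transfected human HepG2 cells carried MRTU constructs reporting endogenous TF activity; 24 h chemical exposure; gain or loss of signal fitted relative to DMSO.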

Measured: AC50

Hypoxia-inducible factor 1-alpha (Homo sapiens), sequence (Q16665 whole entry, looked up): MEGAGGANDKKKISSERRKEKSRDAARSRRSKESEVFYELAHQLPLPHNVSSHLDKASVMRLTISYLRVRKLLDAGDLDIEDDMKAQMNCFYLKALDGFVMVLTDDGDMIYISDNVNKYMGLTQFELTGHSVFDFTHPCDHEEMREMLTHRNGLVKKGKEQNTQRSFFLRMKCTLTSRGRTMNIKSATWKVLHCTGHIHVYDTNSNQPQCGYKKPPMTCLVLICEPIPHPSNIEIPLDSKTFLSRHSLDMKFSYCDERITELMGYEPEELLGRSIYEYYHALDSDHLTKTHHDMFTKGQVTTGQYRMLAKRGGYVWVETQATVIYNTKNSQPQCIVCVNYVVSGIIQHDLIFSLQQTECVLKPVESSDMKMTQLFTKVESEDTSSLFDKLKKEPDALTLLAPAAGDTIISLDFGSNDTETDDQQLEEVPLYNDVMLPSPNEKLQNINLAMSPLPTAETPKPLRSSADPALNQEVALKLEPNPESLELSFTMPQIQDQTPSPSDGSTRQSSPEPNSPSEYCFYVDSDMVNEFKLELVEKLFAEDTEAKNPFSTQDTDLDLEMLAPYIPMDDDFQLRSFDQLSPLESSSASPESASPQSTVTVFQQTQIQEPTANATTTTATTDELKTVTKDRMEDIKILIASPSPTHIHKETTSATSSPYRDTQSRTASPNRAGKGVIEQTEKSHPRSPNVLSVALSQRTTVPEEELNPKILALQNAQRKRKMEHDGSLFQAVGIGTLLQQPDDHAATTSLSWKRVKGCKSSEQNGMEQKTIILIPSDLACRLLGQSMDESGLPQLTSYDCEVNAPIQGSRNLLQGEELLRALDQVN
Hepatocyte nuclear factor 6 (Homo sapiens), sequence (Q9UBC0 whole entry, looked up, the tested form may be a part): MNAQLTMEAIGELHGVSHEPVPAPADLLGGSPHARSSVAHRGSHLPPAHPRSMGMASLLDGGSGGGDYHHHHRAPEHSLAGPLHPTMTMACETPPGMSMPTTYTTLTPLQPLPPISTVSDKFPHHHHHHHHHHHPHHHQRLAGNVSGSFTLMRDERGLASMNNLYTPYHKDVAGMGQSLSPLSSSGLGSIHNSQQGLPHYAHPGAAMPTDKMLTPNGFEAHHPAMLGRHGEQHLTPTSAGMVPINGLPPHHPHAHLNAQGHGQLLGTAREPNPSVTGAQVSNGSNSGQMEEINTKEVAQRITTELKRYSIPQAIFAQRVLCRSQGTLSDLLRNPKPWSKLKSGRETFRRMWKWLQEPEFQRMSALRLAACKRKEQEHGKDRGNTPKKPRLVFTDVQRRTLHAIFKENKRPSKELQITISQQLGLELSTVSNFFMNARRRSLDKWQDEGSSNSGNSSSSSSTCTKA
Hepatocyte nuclear factor 3-beta (Homo sapiens), sequence (Q9Y261 whole entry, looked up): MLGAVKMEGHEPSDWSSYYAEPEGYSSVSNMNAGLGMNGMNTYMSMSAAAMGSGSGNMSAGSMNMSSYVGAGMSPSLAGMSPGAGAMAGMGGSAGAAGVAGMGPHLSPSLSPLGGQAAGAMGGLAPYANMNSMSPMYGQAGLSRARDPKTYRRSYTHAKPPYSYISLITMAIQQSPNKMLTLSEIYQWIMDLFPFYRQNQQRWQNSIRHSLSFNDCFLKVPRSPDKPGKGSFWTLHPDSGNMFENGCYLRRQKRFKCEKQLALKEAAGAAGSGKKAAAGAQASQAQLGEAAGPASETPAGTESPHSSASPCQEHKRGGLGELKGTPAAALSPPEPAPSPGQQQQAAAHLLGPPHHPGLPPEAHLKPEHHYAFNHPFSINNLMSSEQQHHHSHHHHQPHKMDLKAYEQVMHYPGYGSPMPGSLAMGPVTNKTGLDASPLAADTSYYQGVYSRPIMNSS
Heat shock factor protein 1 (Homo sapiens), sequence (Q00613 whole entry, looked up, the tested form may be a part): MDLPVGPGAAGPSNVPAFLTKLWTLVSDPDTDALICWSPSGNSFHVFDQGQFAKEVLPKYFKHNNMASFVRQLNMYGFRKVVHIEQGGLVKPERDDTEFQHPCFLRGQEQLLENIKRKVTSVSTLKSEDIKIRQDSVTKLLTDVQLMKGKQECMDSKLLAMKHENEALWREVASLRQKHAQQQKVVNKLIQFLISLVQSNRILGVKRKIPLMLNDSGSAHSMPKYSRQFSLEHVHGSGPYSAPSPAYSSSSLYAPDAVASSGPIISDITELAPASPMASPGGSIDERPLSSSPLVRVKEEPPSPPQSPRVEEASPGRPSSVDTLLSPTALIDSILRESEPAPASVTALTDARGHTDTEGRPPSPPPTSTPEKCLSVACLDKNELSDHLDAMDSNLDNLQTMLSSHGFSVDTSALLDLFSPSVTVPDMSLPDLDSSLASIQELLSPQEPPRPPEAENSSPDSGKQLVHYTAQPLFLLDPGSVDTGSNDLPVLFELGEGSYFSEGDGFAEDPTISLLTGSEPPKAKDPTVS
Bile acid receptor (Homo sapiens), sequence (Q96RI1 whole entry, looked up, the tested form may be a part): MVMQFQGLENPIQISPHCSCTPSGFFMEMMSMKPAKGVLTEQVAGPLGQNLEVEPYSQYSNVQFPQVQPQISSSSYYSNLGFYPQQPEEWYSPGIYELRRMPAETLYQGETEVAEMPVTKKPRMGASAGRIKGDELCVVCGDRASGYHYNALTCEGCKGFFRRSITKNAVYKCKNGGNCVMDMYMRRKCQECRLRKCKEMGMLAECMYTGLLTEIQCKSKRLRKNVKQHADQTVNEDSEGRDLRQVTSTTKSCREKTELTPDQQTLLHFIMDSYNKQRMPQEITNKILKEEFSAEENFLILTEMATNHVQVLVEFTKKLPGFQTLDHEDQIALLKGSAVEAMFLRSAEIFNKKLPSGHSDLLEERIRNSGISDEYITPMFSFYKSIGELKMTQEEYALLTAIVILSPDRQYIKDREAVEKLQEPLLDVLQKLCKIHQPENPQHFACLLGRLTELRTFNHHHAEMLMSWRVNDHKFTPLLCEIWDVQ

COc1ccc(N)c([N+](=O)[O-])c1
inactive: [1] | [2] | [3] | [4] | [5] | [6] | [7] | [8] | [9] | [10] | [11] | [12] | [13] | [14] | [15] | [16] | [17]

C=COCCOCCOC=C
inactive: [1] | [2] | [18] | [3] | [4] | [5] | [6] | [7] | [8] | [10] | [11] | [12] | [13] | [15] | [16] | [17]

CC1(C)CCC[C@]2(C)[C@H]3CCO[C@]3(C)CC[C@@H]12
active: [1] 58.3 µM | [15] 178 µM
inactive: [2] | [3] | [4] | [5] | [6] | [7] | [9] | [10] | [11] | [12] | [13] | [14] | [16] | [17]

Cc1ccc2c(c1)C(=O)OC2=O
inactive: [1] | [2] | [18] | [3] | [4] | [5] | [6] | [7] | [9] | [10] | [12] | [13] | [14] | [15] | [16] | [17]

C[C@@H]1CCN(C(=O)[C@H](CCCN=C(N)N)NS(=O)(=O)c2cccc3c2NC[C@H](C)C3)[C@@H](C(=O)O)C1
inactive: [1] | [2] | [18] | [19] | [3] | [4] | [6] | [10] | [11] | [12] | [13] | [15] | [16] | [17]

O=[N+]([O-])c1cccc(Cl)c1
inactive: [20] | [2] | [18] | [19] | [3] | [4] | [5] | [6] | [7] | [10] | [11] | [12] | [13] | [14] | [15] | [16]

NCC1CCCC(CN)C1 (centres undefined)
inactive: [1] | [2] | [18] | [3] | [4] | [5] | [6] | [7] | [8] | [9] | [10] | [11] | [12] | [13] | [14] | [15] | [16] | [17]

Cc1occc(=O)c1OC(=O)C(C)C
inactive: [1] | [2] | [3] | [4] | [5] | [6] | [7] | [9] | [10] | [11] | [12] | [13] | [14] | [15] | [16] | [17]
